An excerpt weighted towards active compounds, which were near 21% of everything screened.
HCV inhibitor – inhibitors of hepatitis C virus infection. Huh7.5.1 HCVcc-Cre infection, luciferase reporter, 44 h. Potency, µM (titrated, usually from 41.8 µM), for the others: at the highest dose activity change, negative = inhibition, usual class: inhibitors. AID 651820. 3.4% of 340,000 active; also: potency is read from the fitted curve at half-maximal effect; % is scaled to controls: 0 for no effect and ±100 for the full control effect
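Infectious HCV cell culture screen: compound-treated cells (1,000/well, pre-plated 4 h) are infected with HCVcc-Cre at roughly 0.5 moi and grown 44 h. Infection is quantified by luciferase signal after 15 min substrate incubation at room temperature.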
CHX counter – counter-screen for Shiga toxin inhibitors: cycloheximide protein synthesis inhibition | 12% of 300,000 active | max response, % | cell reporter, cycloheximide protein synthesis inhibition counterscreen; in the data active = max response mostly above about 13%, no sharp cut-off; inactive = mostly below about 14%; also: read at 38.3 µM for the half of the compounds with a filed dose; 0% is about no effect
Pf growth 48h – inhibits P. falciparum growth in the first generation, 48 h | P. falciparum luciferase growth in erythrocytes, 48 h | Potency, µM (doses to about 28.7 µM), for inactives: top-dose activity change, negative = inhibition, actives largely listed as inhibitors | 5.9% of 310,000 active; also: potency is read from the fitted curve at half-maximal effect; % is scaled to controls: 0 for no effect and ±100 for the full control effect
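Growth was read as firefly luciferase luminescence after a 48 h, 37 C, 5% CO2 exposure of compounds to reporter-bearing P. falciparum cultures (0.1% parasitemia, 2% hematocrit final) in Albumax-supplemented RPMI 1640.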
Pf growth 96h – inhibits malaria parasite growth, 96 h; P. falciparum luciferase reporter growth, 96 h; Potency, µM (doses to about 28.7 µM), for inactives: at the top dose activity change, negative = inhibition, actives largely listed as inhibitors; 6.9% of 320,000 active; AID 504834; also: potency is read from the fitted curve at half-maximal effect; % is scaled to controls: 0 for no effect and ±100 for the full control effect
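Readout is luminescence from an integrated firefly luciferase in P. falciparum. Red cells, 2% hematocrit and 0.05% parasitemia final, were cultured with compound through two parasite generations (96 hours) at 37 C, 5% CO2.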
Shiga toxin inh – Shiga toxin inhibition | Vero cells, Shiga toxin protein synthesis inhibition reporter | inhibition, % at 38.7 µM | 9.2% of 290,000 active; in the data active = inhibition mostly above about 28%, no sharp cut-off; inactive = mostly below about 43%; also: 0% is about no effect
AMA1-RON2 inh – disrupts binding of P. falciparum AMA1 to RON2 | Potency, µM (highest dose often 58.2 µM), inactives show top-dose activity change, negative = inhibition, actives largely listed as inhibitors | AlphaScreen AMA1-biotinylated RON2 peptide binding | 0.2% of 360,000 active | AID 720542;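 also: potency is read from the fitted curve at half-maximal effect; 0% = vehicle wells and -100% = peptide control; nearly all actives have a fitted effect of over 45% in size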
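AMA1 (3D7) with his tag at 25 nM final met compounds first, then biotinylated RON2 peptide at 25 nM; detection used donor plus acceptor beads, 10 µg/mL apiece, read by AlphaScreen after 30 min at room temperature.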
An asterisk follows results filed as active; [ ] = another dose, or the depositor's remark. Unless noted, calls follow the shape of the dose curve; as a rule, active = well fitted curve in the direction sought with a large enough effect; inconclusive = small, poorly fitted or top-dose-only effect, or another doubt; inactive = no such curve, though single readings can be large; an effect the other way counts as inactive or inconclusive.

COc1ccc(N2CCN(c3nc(NC(C)(C)C)nc(N4CCCCC4)n3)CC2)cc1 was read as HCV inhibitor inconclusive, CHX counter 7.7, Pf growth 48h 1.85µM*, Shiga toxin inh -1.7 and AMA1-RON2 inh inconclusive.
Screening COCCN1CCN(C(=O)C2CCC(=O)N(CCc3cccc(F)c3)C2)CC1 (centres undefined) returned HCV inhibitor 17.4%, CHX counter 0.4, Pf growth 48h 27.1%, Pf growth 96h 15.9%, Shiga toxin inh -2.8 and AMA1-RON2 inh 1.4%.
For CC1=NN(c2nc(-c3ccc(C)cc3)cs2)C(=O)C1N=Nc1ccccc1O (centres undefined) the results were HCV inhibitor 10µM*, CHX counter 43.1*, Pf growth 48h inconclusive, Pf growth 96h 12.4%, Shiga toxin inh 50.0* and AMA1-RON2 inh 46.8%.
Screening COC(=O)c1ccccc1NC(=O)c1ccc2c(c1)OCCCO2 returned HCV inhibitor inconclusive, CHX counter 22.5*, Pf growth 48h -61.2%, Pf growth 96h inconclusive, Shiga toxin inh 30.1 and AMA1-RON2 inh 11.8%.
Screening O=C(Nc1nnc(SCC(=O)N2CCCCC2)s1)c1ccccc1F returned HCV inhibitor 5.6%, CHX counter 17.5, Pf growth 48h 26.7%, Pf growth 96h 3.7%, Shiga toxin inh 30.1 and AMA1-RON2 inh 9.1%.
N#Cc1c(NC(=O)CSc2nnnn2C2CCCCC2)sc2c1CCCC2 was read as HCV inhibitor 11.7%, CHX counter -7.3, Pf growth 48h 13.1%, Pf growth 96h inconclusive, Shiga toxin inh -15.5 and AMA1-RON2 inh -22.1%.
For O=[N+]([O-])c1ccc2nc(SCc3ccccc3Cl)sc2c1 the results were HCV inhibitor inconclusive, CHX counter 2.3, Pf growth 48h 58.0%, Pf growth 96h 12.1%, Shiga toxin inh 23.4 and AMA1-RON2 inh -15.8%.
For CCOc1ccc(CC(=O)Nc2c(C(N)=O)oc3ccccc23)cc1OCC the results were HCV inhibitor -3.6%, CHX counter -3.3, Pf growth 48h inconclusive, Pf growth 96h 11.7µM*, Shiga toxin inh -4.8 and AMA1-RON2 inh 1.2%.
`CCOC(=O)N1CCC(NC(=O)C2CCCN(Cc3nc(-c4cccc(Cl)c4)oc3C)C2)CC1` (centres undefined) gave HCV inhibitor 5.62µM*, CHX counter -2.5, Pf growth 96h inconclusive, Shiga toxin inh -11.4 and AMA1-RON2 inh 3.1%.
Screening COc1ccc(C2=NOC(C(=O)NC3CCCCC3)C2)cc1OC (centres undefined) returned HCV inhibitor -7.1%, CHX counter -1.3, Pf growth 48h 2.4%, Pf growth 96h 1.7%, Shiga toxin inh 6.4 and AMA1-RON2 inh -4.7%.
CN1CCN(C(=O)C2=NOC3(C2)C(=O)Nc2ccccc23)CC1 (centres undefined) was read as AMA1-RON2 inh 0.0%.
For CCOC(=O)N1CCN(C(=O)COC(=O)C2CCN(S(=O)(=O)c3c(Cl)cccc3Cl)CC2)CC1 the results were HCV inhibitor 17.7%, Pf growth 48h inconclusive, Pf growth 96h -11.1% and AMA1-RON2 inh 12.6%.
Screening COc1cc(C)ccc1OCc1cc(C(=O)N(C)CCCN2CCOCC2)no1 returned HCV inhibitor -5.6%, CHX counter 54.7*, Pf growth 48h 2.5%, Pf growth 96h inconclusive, Shiga toxin inh 95.9* and AMA1-RON2 inh 12.4%.
CCCCN(C(=O)CCCc1nc2ccccc2s1)c1c(N)n(CC(C)C)c(=O)[nH]c1=O was read as HCV inhibitor 25.8%, Pf growth 48h inconclusive, Pf growth 96h inconclusive and AMA1-RON2 inh 1.1%[11.6 µM].
CC1=NOC(=O)/C1=C\c1ccc(-c2ccccc2Br)o1 was read as HCV inhibitor -17.4%, CHX counter -7.5, Pf growth 48h 5.4%, Pf growth 96h 14.7µM*, Shiga toxin inh -9.1 and AMA1-RON2 inh inconclusive.
CC(=O)NC(=S)Nc1ccc(N2CCOCC2)c(S(=O)(=O)Nc2cc(Cl)ccc2Cl)c1 was read as HCV inhibitor 5.5%, CHX counter 1.0, Pf growth 48h -16.0%, Pf growth 96h -23.2%, Shiga toxin inh 19.5 and AMA1-RON2 inh -3.1%.
`O=C(CSc1nnc(COc2ccc(Cl)cc2)o1)NC1CCCCC1` gave HCV inhibitor -0.9%[8.37 µM], Pf growth 48h 6.3%, Pf growth 96h 16.5% and AMA1-RON2 inh 1.4%.
`Cc1ccc(C(=O)CSc2nsc(C)c2C#N)cc1` gave HCV inhibitor -6.1%, CHX counter 29.7*, Pf growth 48h 186.6%, Pf growth 96h 89.8%, Shiga toxin inh active and AMA1-RON2 inh -0.8%.
Screening COc1ccccc1N/C(=N/S(=O)(=O)c1ccc(C)cc1)c1ccccc1 returned HCV inhibitor -5.8%, CHX counter 5.7, Pf growth 48h 24.7%, Pf growth 96h 57.0%, Shiga toxin inh -7.9 and AMA1-RON2 inh -0.6%.
`C=CCc1cccc(/C=N/NC(=O)C(C)Nc2cccc(C)c2)c1O` (centres undefined) gave HCV inhibitor inconclusive, CHX counter -5.7, Pf growth 48h 13.1µM*, Pf growth 96h 86.7%, Shiga toxin inh 2.4 and AMA1-RON2 inh 63.5%.
COc1ccc(CN=CC2=C(O)CNC2=O)cc1 was read as HCV inhibitor 3.6%, CHX counter -4.5, Pf growth 48h 0.0%, Pf growth 96h 35.6%, Shiga toxin inh -14.9 and AMA1-RON2 inh 0.3%.
Screening CCOc1ccccc1CNc1ncnc2ccc(-c3c(C)noc3C)cc12 returned CHX counter 30.1*, Pf growth 48h inconclusive, Pf growth 96h inconclusive and Shiga toxin inh 51.5.
`Cc1ccc(NS(=O)(=O)c2ccc3c(c2)NC(=O)C(C)C(=O)N3)c(Cl)c1` (centres undefined) gave HCV inhibitor 5.2%, CHX counter -3.3, Pf growth 48h 6.8%, Pf growth 96h 10.0%, Shiga toxin inh -7.0 and AMA1-RON2 inh 19.3%.
COc1ccc(NC(=O)C(C)Sc2ccccc2)cc1 (centres undefined) was read as HCV inhibitor -25.5%, CHX counter 54.9*, Pf growth 96h -10.1%, Shiga toxin inh 88.4* and AMA1-RON2 inh 2.1%.
Screening COc1ccc(CN2CCN(C(=O)C3CCN(C(=O)Nc4ccccc4)CC3)CC2)cc1OC returned HCV inhibitor -12.7% and AMA1-RON2 inh -7.7%.
Screening Cc1oc(-c2ccc(Cl)cc2)nc1CN1CCCC(C(=O)NCc2ccco2)C1 (centres undefined) returned HCV inhibitor 12.6µM*, CHX counter 19.7, Pf growth 48h 14.0%, Pf growth 96h inconclusive, Shiga toxin inh -5.9 and AMA1-RON2 inh 6.5%.
`COc1ccc(C)cc1NC(=O)/C=C/c1ccc(OC)c(S(=O)(=O)N2CCOCC2)c1` gave HCV inhibitor inconclusive, Pf growth 48h 9.28µM*, Pf growth 96h 5.22µM* and AMA1-RON2 inh -10.7%.
O=C(c1cc(-c2cccc(Cl)c2)on1)N1CCOCC1 was read as HCV inhibitor 12.0%, CHX counter 25.1*, Pf growth 48h 129.3%, Pf growth 96h 19.6%, Shiga toxin inh 137.0* and AMA1-RON2 inh -10.4%.
COc1ccccc1-c1coc2cc(O)cc(O)c2c1=O was read as HCV inhibitor 0.6%, CHX counter 29.6*, Pf growth 48h 4.1%, Shiga toxin inh 61.1* and AMA1-RON2 inh -6.2%.
